Inhibition data for 25 compounds are collected here from ChEMBL document CHEMBL4296182, “CO-ADD screening of NIH NCI Diversity Set V”.

For part of these data: Measured potencies and affinities stand elsewhere.

The subject of one experiment is Staphylococcus aureus. Description: Antibacterial activity against Staphylococcus aureus MRSA ATCC 43300 (CO-ADD:GP_020); MIC in CAMBH media using NBS plates, by Resazurin F(560/590). Format: functional. Particulars: Concentration 20 uM, ASSAY_TEST Inhibition of Bacterial Growth, detection method Resazurin, Fluorescence (ex560/em590), MEDIA CAMHB, plate type 384well, CORNING #3640, time 18 hr. (In general: Alamar Blue is a resazurin reagent that responds to reducing activity.)

The subject of a further experiment is Acinetobacter baumannii. Description: Antibacterial activity against Acinetobacter baumannii ATCC 19606 (CO-ADD:GN_034); MIC in CAMBH media using NBS plates, by Resazurin F(560/590). Format: functional. The following applies: Concentration 20 uM, ASSAY_TEST Inhibition of Bacterial Growth, detection method Resazurin, Fluorescence (ex560/em590), MEDIA CAMHB, plate type 384well, CORNING #3640, time 18 hr.

In another experiment the test system is Escherichia coli. Put plainly: Antibacterial activity against Escherichia coli ATCC 25922 (CO-ADD:GN_001); MIC in CAMBH media using NBS plates, by Resazurin F(560/590). Type of experiment: functional. The following applies: Concentration 20 uM, ASSAY_TEST Inhibition of Bacterial Growth, detection method Resazurin, Fluorescence (ex560/em590), MEDIA CAMHB, plate type 384well, CORNING #3640, time 18 hr.

A further experiment concerns Klebsiella pneumoniae. Particulars: Concentration 20 uM; ASSAY_TEST Inhibition of Bacterial Growth; detection method Absorption (OD600); MEDIA CAMHB; plate type 384well; NBS; CORNING #3640; time 18 hr.
The subject of the next experiment is Candida albicans. Particulars: 20 µM.
The next experiment has as its system Cryptococcus neoformans. The following applies: Concentration 20 uM; ASSAY_TEST Inhibition of Fungal Growth; detection method Resazurin; Absorption (OD600-OD570); plate type 384well; NBS; CORNING #3640.

In the case of `Nc1n[nH]c(Nc2ccccc2)n1`, the Inhibition (as a rule, the change of the read-out against control, counted positive when it falls) is 19.31% in the experiment with Staphylococcus aureus; 2.24% in the experiment with Acinetobacter baumannii; 12.19% in the experiment on Escherichia coli; 2.99% in the experiment on Klebsiella pneumoniae; -0.65% in the experiment with Candida albicans; -7.66% with Cryptococcus neoformans.
`CCCCCC(=O)N1CCCCC1`: the Inhibition in the experiment with Staphylococcus aureus was 5.23%; with Acinetobacter baumannii, -9.77%; in the experiment with Escherichia coli, 7.04%; in the experiment on Klebsiella pneumoniae it was 14.07%; in the experiment with Candida albicans, 3.39%; in the experiment on Cryptococcus neoformans it was 2.22%.
Regarding `O=C1/C(=N\c2cccc(Cl)c2)CC(c2ccc(Cl)cc2)N1c1cccc(Cl)c1` (stereo not given), the Inhibition with Staphylococcus aureus is 20.38%; in the experiment on Acinetobacter baumannii, -11.7%; in the experiment with Escherichia coli, 10.42%; in the experiment on Klebsiella pneumoniae, 18.13%; with Candida albicans, -2.19%; in the experiment with Cryptococcus neoformans, -8.61%.
With `Cn1c(=O)c2c(nc(N3CCCCC3)n2C)n(C)c1=O`, the Inhibition was 9.93% in the experiment with Staphylococcus aureus; 4.85% in the experiment with Acinetobacter baumannii; 2.17% with Escherichia coli; 8.3% in the experiment on Klebsiella pneumoniae; 4.05% in the experiment on Candida albicans; -7.82% in the experiment on Cryptococcus neoformans.
With `CC(C)(NC(=O)c1cc(Cl)c2ccccc2c1O)C(=O)O`, the Inhibition with Staphylococcus aureus stood at 9.7%; in the experiment with Acinetobacter baumannii, 5.56%; in the experiment on Escherichia coli it was 13.46%; in the experiment on Klebsiella pneumoniae, 19.28%; in the experiment on Candida albicans it was 5.1%; in the experiment on Cryptococcus neoformans it was 0.69%.
For `CCCN=C(S)Nc1ccccc1`, the Inhibition in the experiment with Staphylococcus aureus was -20.14%; with Acinetobacter baumannii it was -0.42%; in the experiment with Escherichia coli, -3.75%; with Klebsiella pneumoniae, 7.36%; with Candida albicans, 4.15%; in the experiment with Cryptococcus neoformans, 1.71%.
As to `NNC(=O)c1nnsc1-c1csnn1`, the Inhibition was -28.09% with Staphylococcus aureus; 0.78% in the experiment with Acinetobacter baumannii; -18.51% in the experiment with Escherichia coli; 1.34% in the experiment with Klebsiella pneumoniae; 13.6% in the experiment on Candida albicans; 15.04% in the experiment on Cryptococcus neoformans.
For `Nc1ccc(SCc2nc3cccc4c3n2CCC4)cc1`, the Inhibition in the experiment with Staphylococcus aureus is 3.62%; in the experiment with Acinetobacter baumannii, -8.53%; in the experiment on Escherichia coli it was 10.5%; in the experiment with Klebsiella pneumoniae, 16.5%; in the experiment on Candida albicans, -0.32%; in the experiment on Cryptococcus neoformans, -14.91%.
Regarding `O=C(Nc1ccc(Oc2ccc(NC(=O)Nc3ccccc3Cl)cc2)cc1)Nc1ccccc1Cl`, the Inhibition was 19.6% with Staphylococcus aureus; -10.42% in the experiment on Acinetobacter baumannii; 14.43% with Escherichia coli; 12.03% in the experiment on Klebsiella pneumoniae; 16% with Candida albicans; 6.13% in the experiment with Cryptococcus neoformans.
Turning to `CCOc1ccc(/C=C2\NC(=S)NC2=O)cc1`, the Inhibition is 4.57% in the experiment with Staphylococcus aureus; -5.71% in the experiment with Acinetobacter baumannii; -3.24% in the experiment with Escherichia coli; 22.87% with Klebsiella pneumoniae; 0.92% with Candida albicans; -6.77% in the experiment with Cryptococcus neoformans.
Consider `CC(=O)c1cc2c(cc1C)CCCC2(C)C`, for which the Inhibition in the experiment with Staphylococcus aureus was 18.6%; in the experiment with Acinetobacter baumannii it was -15.87%; in the experiment with Escherichia coli it was 11.58%; with Klebsiella pneumoniae it was 0.53%; in the experiment on Candida albicans, -0.44%; with Cryptococcus neoformans it was -7.49%.
With `C=CCSc1n[nH]c(-c2cccs2)n1`, the Inhibition was 7.65% with Staphylococcus aureus; 11.99% with Acinetobacter baumannii; 1.25% with Escherichia coli; 19.42% with Klebsiella pneumoniae; 2.69% in the experiment with Candida albicans; -4.46% in the experiment on Cryptococcus neoformans.
For `CSc1ncc2ncn(C3OC(CO)C(O)C3O)c2n1` (stereo not given), the Inhibition with Staphylococcus aureus is 5.7%; in the experiment with Acinetobacter baumannii, 9.73%; with Escherichia coli, -9.56%; in the experiment with Klebsiella pneumoniae, 13.33%; with Candida albicans, 3.06%; in the experiment with Cryptococcus neoformans it was -1.46%.
Take `O=C1OC(Cc2ccccc2)C(c2ccccc2)C1=O` (stereo not given): the Inhibition is 9.75% with Staphylococcus aureus; 11.9% with Acinetobacter baumannii; 6.23% in the experiment with Escherichia coli; 14.26% in the experiment with Klebsiella pneumoniae; 6.87% with Candida albicans; -15.19% in the experiment with Cryptococcus neoformans.
Regarding `CN1CCN(C(=O)Nc2ccc([N+](=O)[O-])cc2)CC1`, the Inhibition was 7.33% with Staphylococcus aureus; 6.21% in the experiment on Acinetobacter baumannii; 0.54% in the experiment with Escherichia coli; 6.75% with Klebsiella pneumoniae; 1.28% with Candida albicans; -7.02% with Cryptococcus neoformans.
Regarding `CSc1nc(Cl)c(Br)c(Nc2cnc(O)nc2O)n1`, the Inhibition is 5.42% in the experiment with Staphylococcus aureus; 6.52% in the experiment with Acinetobacter baumannii; -1.71% with Escherichia coli; 4.64% with Klebsiella pneumoniae; -2.17% with Candida albicans; 0.33% in the experiment with Cryptococcus neoformans.
For the compound `O=C(OCC1CCC=CO1)C1CCC=CO1` (stereo not given), the Inhibition in the experiment with Staphylococcus aureus was 6.99%; with Acinetobacter baumannii, -10.56%; in the experiment with Escherichia coli, 3.07%; in the experiment on Klebsiella pneumoniae it was 7.72%; in the experiment on Candida albicans, 0.31%; in the experiment with Cryptococcus neoformans, -9.47%.
Consider `CCCSc1ncnc2[nH]ncc12`, for which the Inhibition in the experiment on Staphylococcus aureus was 4.5%; in the experiment on Acinetobacter baumannii, -9.04%; in the experiment on Escherichia coli, 5.02%; in the experiment on Klebsiella pneumoniae it was 27.49%; in the experiment with Candida albicans, 6.91%; in the experiment on Cryptococcus neoformans, -5.45%.
With `CCOP(=O)(OCC)/C(C#N)=C/c1c[nH]c2ccccc12`, the Inhibition in the experiment on Staphylococcus aureus was 16.69%; in the experiment with Acinetobacter baumannii, 9.53%; with Escherichia coli, -1.43%; in the experiment on Klebsiella pneumoniae, 13.34%; in the experiment on Candida albicans, -0.38%; with Cryptococcus neoformans it was -5.67%.
`O=C(O)c1cncc(Br)c1`: the Inhibition in the experiment on Staphylococcus aureus is 13.85%; with Acinetobacter baumannii, -13.95%; in the experiment on Escherichia coli, 3.81%; in the experiment on Klebsiella pneumoniae, 4.04%; with Candida albicans, 6.23%; in the experiment on Cryptococcus neoformans, -7.23%.
For `CSc1nc(O)cc(Cl)n1`, the Inhibition is -1.6% in the experiment with Staphylococcus aureus; -4.84% in the experiment on Acinetobacter baumannii; 7.44% in the experiment on Escherichia coli; 11.43% with Klebsiella pneumoniae; 2.04% in the experiment with Candida albicans; -0.01% in the experiment with Cryptococcus neoformans.
With `CCCCC[C@H](O)/C=C/[C@@H]1[C@@H](C/C=C\CCCC(=O)O)[C@@H](O)C[C@H]1O.NC(CO)(CO)CO` [DINOPROST TROMETHAMINE], the Inhibition was 12.44% with Staphylococcus aureus; -5.18% with Acinetobacter baumannii; 11.57% with Escherichia coli; 16.21% with Klebsiella pneumoniae; -0.17% in the experiment on Candida albicans; -7.36% in the experiment with Cryptococcus neoformans.
Regarding `COc1ccc(/N=N/c2ccc(N)nc2N)cc1`, the Inhibition with Staphylococcus aureus is 0.3%; with Acinetobacter baumannii, -8.88%; in the experiment with Escherichia coli, 5.08%; with Klebsiella pneumoniae, 7.55%; with Candida albicans, 4.94%; with Cryptococcus neoformans, -6.06%.
As to `Nc1nc2c[nH]c(N)nc-2n1`, the Inhibition in the experiment with Staphylococcus aureus is -4.21%; in the experiment with Acinetobacter baumannii it was 2.13%; in the experiment with Escherichia coli it was 5.84%; with Klebsiella pneumoniae, 7.49%; in the experiment with Candida albicans, 3.2%; with Cryptococcus neoformans it was -2.1%.
As to `COc1ccc2c(=O)cc(-c3cccnc3)oc2c1OC`, the Inhibition is 4.17% with Staphylococcus aureus; 8.21% in the experiment on Acinetobacter baumannii; 2.42% in the experiment with Escherichia coli; 26.45% in the experiment with Klebsiella pneumoniae; 9.13% with Candida albicans; -11.85% in the experiment with Cryptococcus neoformans.
